Data from article PMC7862700, “An all-to-all approach to the identification of sequence-specific readers for epigenetic DNA modifications on cytosine”.

What was measured:
Experiment in all cases: DAPPL (digital affinity profiling via proximity ligation, sequencing); 10 mM Tris-HCl pH 7.5, 50 mM NaCl, 1 mM DTT, 4% glycerol, room temperature, 30 min; GST-TFs on glutathione beads, 16-mer random dsDNA library, 0.1% formaldehyde crosslink after washing; high values mean tight binding
FLI1 = molecular target: T1, FLI1 (Homo sapiens, UniProt Q01543 1-452); settings: protein: recombinant; tags: N-terminal GST; dsDNA, one strand shown
T1 sequence: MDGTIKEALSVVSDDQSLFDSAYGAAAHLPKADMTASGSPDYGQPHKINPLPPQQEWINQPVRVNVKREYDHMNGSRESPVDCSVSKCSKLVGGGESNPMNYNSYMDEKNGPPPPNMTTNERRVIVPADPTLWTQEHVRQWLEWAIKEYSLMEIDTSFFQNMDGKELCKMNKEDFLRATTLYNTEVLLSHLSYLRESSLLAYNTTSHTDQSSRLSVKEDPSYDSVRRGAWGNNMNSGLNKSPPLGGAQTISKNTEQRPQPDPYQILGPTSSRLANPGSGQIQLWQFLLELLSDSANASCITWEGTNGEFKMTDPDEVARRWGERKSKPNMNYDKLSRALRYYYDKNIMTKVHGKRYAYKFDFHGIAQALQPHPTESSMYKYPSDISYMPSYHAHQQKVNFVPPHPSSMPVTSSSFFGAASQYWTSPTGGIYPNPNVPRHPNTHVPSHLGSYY
How it was run: (§1)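 The binding signal reported is, for every hexamer, its read frequency for a factor over its read frequency for the tag-only sample. Reads came from pools of yeast-expressed, GST-fused human transcription factors on glutathione beads, barcoded with DNA and mixed with that sample, which were incubated with 200 nmole of a random double-stranded 16-mer DNA library in Tris/NaCl/DTT/glycerol buffer at room temperature for 30 min. After washing, the pools were crosslinked with 0.1% formaldehyde, proximity-ligated with BsaI/T4 ligase for 1 h at 37 °C, PCR-amplified and sequenced on an Illumina NextSeq500.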

ELK1 = molecular target: T2, ELK1 (Homo sapiens, UniProt P19419 1-428); settings: protein: recombinant; tags: N-terminal GST; dsDNA, one strand shown
T2 sequence: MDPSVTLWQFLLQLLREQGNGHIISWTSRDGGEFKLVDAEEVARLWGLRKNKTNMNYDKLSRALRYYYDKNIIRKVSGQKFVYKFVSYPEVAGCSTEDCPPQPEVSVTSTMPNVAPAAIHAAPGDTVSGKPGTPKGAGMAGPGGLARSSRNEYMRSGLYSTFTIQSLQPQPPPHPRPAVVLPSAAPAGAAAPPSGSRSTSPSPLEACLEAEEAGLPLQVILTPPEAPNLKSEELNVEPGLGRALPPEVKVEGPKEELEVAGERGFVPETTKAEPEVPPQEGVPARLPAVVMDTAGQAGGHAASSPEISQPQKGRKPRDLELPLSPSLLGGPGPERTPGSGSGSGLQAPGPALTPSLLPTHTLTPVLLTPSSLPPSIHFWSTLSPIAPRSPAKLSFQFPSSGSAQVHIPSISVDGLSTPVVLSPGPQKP
How it was run: as §1

GABPA = molecular target: T3, GABPA (Homo sapiens, UniProt Q06546 1-454); settings: protein: recombinant; tags: N-terminal GST; dsDNA, one strand shown
T3 sequence: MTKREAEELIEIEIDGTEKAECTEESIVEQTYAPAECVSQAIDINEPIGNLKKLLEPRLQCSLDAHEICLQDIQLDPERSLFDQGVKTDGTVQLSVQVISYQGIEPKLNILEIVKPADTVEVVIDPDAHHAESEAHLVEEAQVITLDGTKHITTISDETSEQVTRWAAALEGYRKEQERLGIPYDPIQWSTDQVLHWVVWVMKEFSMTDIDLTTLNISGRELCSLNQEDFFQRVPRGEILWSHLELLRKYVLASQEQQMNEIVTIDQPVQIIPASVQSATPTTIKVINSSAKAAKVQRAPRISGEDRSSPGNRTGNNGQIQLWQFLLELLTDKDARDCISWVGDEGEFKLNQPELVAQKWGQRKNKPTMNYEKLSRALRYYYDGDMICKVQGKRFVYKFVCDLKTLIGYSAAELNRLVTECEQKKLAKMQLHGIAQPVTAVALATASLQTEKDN
How it was run: as §1

ERG = molecular target: T4, ERG (Homo sapiens, UniProt P11308 1-479); settings: protein: recombinant; tags: N-terminal GST; dsDNA, one strand shown
T4 sequence: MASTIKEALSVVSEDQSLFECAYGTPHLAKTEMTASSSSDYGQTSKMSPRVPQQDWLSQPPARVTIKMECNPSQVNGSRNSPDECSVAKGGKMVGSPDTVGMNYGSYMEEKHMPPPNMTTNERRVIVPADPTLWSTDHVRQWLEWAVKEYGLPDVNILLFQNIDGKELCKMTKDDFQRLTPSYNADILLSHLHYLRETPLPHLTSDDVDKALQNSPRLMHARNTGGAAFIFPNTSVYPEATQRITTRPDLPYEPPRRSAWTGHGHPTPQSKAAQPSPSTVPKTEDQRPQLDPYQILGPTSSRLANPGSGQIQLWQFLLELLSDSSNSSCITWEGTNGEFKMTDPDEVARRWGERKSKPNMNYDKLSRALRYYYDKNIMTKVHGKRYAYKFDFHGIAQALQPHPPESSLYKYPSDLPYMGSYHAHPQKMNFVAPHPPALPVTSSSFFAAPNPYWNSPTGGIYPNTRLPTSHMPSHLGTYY
How it was run: as §1

ELF1 = ELF1 (Homo sapiens, UniProt P32519 1-619); settings: protein: recombinant; tags: N-terminal GST; dsDNA, one strand shown
Chain of ELF1 (P32519 whole entry): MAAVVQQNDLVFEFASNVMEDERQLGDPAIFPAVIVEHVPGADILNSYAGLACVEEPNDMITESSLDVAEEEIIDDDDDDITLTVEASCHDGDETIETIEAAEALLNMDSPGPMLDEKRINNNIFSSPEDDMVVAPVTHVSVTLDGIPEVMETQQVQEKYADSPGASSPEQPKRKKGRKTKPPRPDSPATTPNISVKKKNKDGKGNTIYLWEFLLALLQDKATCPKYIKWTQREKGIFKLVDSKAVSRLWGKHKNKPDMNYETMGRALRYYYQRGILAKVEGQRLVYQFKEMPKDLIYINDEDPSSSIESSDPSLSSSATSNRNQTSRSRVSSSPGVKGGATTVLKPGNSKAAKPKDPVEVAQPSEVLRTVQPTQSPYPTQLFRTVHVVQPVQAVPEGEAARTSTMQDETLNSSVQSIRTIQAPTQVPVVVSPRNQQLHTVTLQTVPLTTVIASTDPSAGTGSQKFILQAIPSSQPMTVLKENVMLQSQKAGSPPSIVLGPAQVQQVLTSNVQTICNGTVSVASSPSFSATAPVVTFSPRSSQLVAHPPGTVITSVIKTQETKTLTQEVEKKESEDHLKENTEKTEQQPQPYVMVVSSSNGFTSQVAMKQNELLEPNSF
How it was run: as §1

EHF = molecular target: T5, EHF (Homo sapiens, UniProt Q9NZC4 1-300); settings: protein: recombinant; tags: N-terminal GST; dsDNA, one strand shown
T5 sequence: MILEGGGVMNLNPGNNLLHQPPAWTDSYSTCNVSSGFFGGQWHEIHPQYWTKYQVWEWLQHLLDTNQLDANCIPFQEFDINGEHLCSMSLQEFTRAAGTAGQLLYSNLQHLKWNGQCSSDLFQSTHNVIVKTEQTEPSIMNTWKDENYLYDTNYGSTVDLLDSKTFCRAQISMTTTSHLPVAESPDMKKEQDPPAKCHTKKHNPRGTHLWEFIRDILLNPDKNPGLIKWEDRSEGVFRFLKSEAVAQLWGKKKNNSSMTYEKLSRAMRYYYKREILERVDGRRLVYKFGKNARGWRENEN
How it was run: as §1

SPI1 = SPI1 (Homo sapiens, UniProt P17947 1-270); settings: protein: recombinant; tags: N-terminal GST; dsDNA, one strand shown
How it was run: as §1

SPIB = SPIB (Homo sapiens, UniProt Q01892 1-262); settings: protein: recombinant; tags: N-terminal GST; dsDNA, one strand shown
Chain of SPIB (Q01892 whole entry): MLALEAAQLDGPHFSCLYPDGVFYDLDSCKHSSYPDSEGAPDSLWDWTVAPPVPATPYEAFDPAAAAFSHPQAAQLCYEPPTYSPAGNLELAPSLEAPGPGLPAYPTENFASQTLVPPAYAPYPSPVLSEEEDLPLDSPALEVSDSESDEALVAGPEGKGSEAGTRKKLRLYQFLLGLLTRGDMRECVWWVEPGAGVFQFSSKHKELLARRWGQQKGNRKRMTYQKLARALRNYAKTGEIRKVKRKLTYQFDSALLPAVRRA
How it was run: as §1

ELK3 = molecular target: T6, ELK3 (Homo sapiens, UniProt P41970 1-407); settings: protein: recombinant; tags: N-terminal GST; dsDNA, one strand shown
T6 sequence: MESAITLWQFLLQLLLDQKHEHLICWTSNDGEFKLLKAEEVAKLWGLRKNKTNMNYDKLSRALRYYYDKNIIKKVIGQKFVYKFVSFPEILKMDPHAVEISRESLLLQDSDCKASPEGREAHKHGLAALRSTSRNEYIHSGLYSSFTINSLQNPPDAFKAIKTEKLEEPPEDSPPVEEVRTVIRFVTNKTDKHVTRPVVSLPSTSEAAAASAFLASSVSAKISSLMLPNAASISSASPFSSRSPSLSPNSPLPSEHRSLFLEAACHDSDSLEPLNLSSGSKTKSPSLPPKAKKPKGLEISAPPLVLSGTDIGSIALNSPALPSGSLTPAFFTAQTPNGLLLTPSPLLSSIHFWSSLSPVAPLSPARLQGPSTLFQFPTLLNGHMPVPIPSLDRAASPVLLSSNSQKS
How it was run: as §1

FEV = molecular target: T7, FEV (Homo sapiens, UniProt Q99581 1-238); settings: protein: recombinant; tags: N-terminal GST; dsDNA, one strand shown
T7 sequence: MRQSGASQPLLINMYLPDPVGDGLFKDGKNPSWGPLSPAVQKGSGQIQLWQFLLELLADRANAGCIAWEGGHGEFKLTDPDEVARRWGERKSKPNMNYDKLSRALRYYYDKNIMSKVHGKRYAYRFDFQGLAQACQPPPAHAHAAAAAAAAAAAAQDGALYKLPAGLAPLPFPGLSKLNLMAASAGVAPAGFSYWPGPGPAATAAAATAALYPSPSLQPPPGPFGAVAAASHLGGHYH
How it was run: as §1

ETV5 = ETV5 (Homo sapiens, UniProt P41161 1-510); settings: protein: recombinant; tags: N-terminal GST; dsDNA, one strand shown
Chain of ETV5 (P41161 whole entry): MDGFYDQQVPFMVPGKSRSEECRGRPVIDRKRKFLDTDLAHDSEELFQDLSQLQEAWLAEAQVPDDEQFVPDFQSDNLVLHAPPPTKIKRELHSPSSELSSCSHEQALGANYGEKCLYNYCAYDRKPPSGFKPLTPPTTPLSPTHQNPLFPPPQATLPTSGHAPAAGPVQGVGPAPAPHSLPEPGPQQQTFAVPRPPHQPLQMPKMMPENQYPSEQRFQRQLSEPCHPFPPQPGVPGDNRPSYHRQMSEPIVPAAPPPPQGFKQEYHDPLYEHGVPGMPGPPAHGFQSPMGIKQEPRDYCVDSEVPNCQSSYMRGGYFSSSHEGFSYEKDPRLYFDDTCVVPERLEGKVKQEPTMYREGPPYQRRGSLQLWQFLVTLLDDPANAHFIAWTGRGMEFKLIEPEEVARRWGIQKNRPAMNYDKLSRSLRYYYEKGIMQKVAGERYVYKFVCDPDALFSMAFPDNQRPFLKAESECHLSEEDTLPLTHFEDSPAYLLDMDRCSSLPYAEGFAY
How it was run: as §1

HSF1 = HSF1 (Homo sapiens, UniProt Q00613 1-529); settings: protein: recombinant; tags: N-terminal GST; chain copies: 3; dsDNA, one strand shown
Chain of HSF1 (Q00613 whole entry): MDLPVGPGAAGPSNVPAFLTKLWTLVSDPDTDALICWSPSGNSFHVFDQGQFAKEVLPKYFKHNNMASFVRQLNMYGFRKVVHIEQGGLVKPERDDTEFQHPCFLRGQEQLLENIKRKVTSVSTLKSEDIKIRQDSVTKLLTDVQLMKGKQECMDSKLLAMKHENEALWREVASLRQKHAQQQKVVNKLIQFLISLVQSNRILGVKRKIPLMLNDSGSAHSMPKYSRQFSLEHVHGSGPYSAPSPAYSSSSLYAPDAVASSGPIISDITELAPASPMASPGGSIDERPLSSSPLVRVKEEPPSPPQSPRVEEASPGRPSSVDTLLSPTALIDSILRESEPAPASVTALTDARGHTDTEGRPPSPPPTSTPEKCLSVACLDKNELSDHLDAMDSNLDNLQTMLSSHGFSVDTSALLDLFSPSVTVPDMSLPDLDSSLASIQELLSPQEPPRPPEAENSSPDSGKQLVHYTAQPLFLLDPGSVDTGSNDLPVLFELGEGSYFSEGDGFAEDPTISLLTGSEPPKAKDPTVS
How it was run: as §1

SPIC = molecular target: T8, SPIC (Homo sapiens, UniProt Q8N5J4 1-248); settings: protein: recombinant; tags: N-terminal GST; dsDNA, one strand shown
T8 sequence: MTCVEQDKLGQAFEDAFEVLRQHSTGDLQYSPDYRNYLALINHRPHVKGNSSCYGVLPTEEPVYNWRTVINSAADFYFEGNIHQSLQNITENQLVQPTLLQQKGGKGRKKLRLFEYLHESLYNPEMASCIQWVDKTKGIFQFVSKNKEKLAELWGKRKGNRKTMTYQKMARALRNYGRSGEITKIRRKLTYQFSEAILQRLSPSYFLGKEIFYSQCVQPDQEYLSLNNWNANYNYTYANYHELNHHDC
How it was run: as §1

ELF4 = ELF4 (Homo sapiens, UniProt Q99607 1-663); settings: protein: recombinant; tags: N-terminal GST; dsDNA, one strand shown
Chain of ELF4 (Q99607 whole entry): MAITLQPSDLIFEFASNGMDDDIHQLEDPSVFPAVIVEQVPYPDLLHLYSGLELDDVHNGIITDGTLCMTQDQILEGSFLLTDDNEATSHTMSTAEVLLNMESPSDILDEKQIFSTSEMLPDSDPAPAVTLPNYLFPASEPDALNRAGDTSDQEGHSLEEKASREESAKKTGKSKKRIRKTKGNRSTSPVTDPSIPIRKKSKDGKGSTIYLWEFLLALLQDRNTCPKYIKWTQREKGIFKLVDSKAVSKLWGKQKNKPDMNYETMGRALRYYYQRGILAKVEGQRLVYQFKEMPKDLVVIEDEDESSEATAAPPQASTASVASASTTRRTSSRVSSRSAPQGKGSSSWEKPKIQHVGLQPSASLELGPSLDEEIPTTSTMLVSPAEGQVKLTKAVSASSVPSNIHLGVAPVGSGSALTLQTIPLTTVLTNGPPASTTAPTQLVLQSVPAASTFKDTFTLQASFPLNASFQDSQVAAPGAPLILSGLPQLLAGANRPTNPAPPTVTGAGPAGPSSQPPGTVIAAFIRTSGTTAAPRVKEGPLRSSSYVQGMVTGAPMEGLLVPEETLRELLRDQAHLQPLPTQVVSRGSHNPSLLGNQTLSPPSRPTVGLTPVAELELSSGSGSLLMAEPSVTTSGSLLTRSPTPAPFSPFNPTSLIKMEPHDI
How it was run: as §1

ELK4 = molecular target: T9, ELK4 (Homo sapiens, UniProt P28324-2 1-405); settings: protein: recombinant; tags: N-terminal GST; dsDNA, one strand shown
T9 sequence: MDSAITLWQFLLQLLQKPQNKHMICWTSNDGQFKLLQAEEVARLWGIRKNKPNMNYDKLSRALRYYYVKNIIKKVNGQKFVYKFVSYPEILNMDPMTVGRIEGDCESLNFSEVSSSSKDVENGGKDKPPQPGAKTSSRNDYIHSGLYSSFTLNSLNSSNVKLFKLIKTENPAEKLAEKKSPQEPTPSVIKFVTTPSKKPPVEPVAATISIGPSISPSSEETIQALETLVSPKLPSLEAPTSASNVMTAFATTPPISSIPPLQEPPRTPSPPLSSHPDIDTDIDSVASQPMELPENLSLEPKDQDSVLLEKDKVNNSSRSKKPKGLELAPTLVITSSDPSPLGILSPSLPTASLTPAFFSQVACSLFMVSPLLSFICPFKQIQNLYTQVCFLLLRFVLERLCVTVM
How it was run: as §1

ETV2 = molecular target: T10, ETV2 (Homo sapiens, UniProt O00321 1-342); settings: protein: recombinant; tags: N-terminal GST; dsDNA, one strand shown
T10 sequence: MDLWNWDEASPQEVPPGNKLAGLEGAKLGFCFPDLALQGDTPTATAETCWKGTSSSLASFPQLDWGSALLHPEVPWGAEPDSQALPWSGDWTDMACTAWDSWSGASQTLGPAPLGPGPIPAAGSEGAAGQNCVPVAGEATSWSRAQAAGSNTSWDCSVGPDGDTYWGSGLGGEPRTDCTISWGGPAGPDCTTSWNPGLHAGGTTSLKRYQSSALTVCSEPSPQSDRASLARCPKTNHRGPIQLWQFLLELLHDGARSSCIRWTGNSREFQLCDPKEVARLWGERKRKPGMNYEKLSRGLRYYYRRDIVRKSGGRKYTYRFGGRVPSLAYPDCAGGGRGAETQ
How it was run: as §1

ELF3 = molecular target: T11, ELF3 (Homo sapiens, UniProt P78545 1-371); settings: protein: recombinant; tags: N-terminal GST; dsDNA, one strand shown
T11 sequence: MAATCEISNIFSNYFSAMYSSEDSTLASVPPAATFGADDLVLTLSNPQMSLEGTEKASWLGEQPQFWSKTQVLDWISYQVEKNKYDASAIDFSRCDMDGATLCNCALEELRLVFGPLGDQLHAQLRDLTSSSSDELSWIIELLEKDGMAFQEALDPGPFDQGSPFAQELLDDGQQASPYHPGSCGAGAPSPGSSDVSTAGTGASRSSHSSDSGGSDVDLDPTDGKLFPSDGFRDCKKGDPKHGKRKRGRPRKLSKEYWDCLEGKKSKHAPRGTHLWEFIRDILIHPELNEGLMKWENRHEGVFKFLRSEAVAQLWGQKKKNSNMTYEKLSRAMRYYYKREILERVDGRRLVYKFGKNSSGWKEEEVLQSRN
How it was run: as §1

ETV1 = ETV1 (Homo sapiens, UniProt P50549 1-477); settings: protein: recombinant; tags: N-terminal GST; dsDNA, one strand shown
Chain of ETV1 (P50549 whole entry): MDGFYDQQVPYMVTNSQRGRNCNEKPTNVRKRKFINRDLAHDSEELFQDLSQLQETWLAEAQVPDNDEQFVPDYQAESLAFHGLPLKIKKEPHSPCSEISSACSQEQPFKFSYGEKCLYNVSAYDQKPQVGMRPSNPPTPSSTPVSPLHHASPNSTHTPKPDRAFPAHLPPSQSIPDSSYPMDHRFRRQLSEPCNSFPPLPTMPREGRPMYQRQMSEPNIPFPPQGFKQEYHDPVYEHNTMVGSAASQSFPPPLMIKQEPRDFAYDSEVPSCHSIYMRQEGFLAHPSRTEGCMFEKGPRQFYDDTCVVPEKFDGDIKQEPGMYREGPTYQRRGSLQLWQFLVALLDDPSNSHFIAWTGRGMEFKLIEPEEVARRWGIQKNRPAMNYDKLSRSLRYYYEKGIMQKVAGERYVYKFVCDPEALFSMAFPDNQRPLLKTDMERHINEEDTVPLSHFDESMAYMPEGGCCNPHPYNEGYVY
How it was run: as §1

With CTGACA the binding signal (FLI1) was 1.19 fold enrichment (6-mer frequency, TF over GST control), the binding signal (ELK1) was 1.18 fold enrichment (6-mer frequency, TF over GST control) and the binding signal (GABPA) was 1.2 fold enrichment (6-mer frequency, TF over GST control). For the same sequence, the binding signal (ERG) was 1.22 fold enrichment (6-mer frequency, TF over GST control), the binding signal (ELF1) was 1.27 fold enrichment (6-mer frequency, TF over GST control) and the binding signal (EHF) was 1.32 fold enrichment (6-mer frequency, TF over GST control). For the same sequence, the binding signal (SPI1) was 1.26 fold enrichment (6-mer frequency, TF over GST control), the binding signal (SPIB) was 1.17 fold enrichment (6-mer frequency, TF over GST control) and the binding signal (ELK3) was 1.24 fold enrichment (6-mer frequency, TF over GST control). For the same sequence, the binding signal (FEV) was 1.19 fold enrichment (6-mer frequency, TF over GST control), the binding signal (ETV5) was 1.22 fold enrichment (6-mer frequency, TF over GST control) and the binding signal (HSF1) was 1.01 fold enrichment (6-mer frequency, TF over GST control). For the same sequence, the binding signal (SPIC) was 1.03 fold enrichment (6-mer frequency, TF over GST control), the binding signal (ELF4) was 1.27 fold enrichment (6-mer frequency, TF over GST control) and the binding signal (ELK4) was 1.29 fold enrichment (6-mer frequency, TF over GST control). For the same sequence, the binding signal (ETV2) was 1.2 fold enrichment (6-mer frequency, TF over GST control), the binding signal (ELF3) was 1.25 fold enrichment (6-mer frequency, TF over GST control) and the binding signal (ETV1) was 1.19 fold enrichment (6-mer frequency, TF over GST control).
